Experimental data published in PubChem BioAssay AID493194 (Broad Institute, 2011).
Entries with a potency or affinity are not part of this list. Inconclusive results are not listed. Active and inactive are the calls of the source.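 How the source made its calls: active means a valid curve of falling signal whose half-effect concentration is at most ten times the top tested dose; inconclusive means flat curve at 30 to 70% inhibition, or poor fit; inactive means signal rise, flat within 30%, or potency beyond limit.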

biological target: Scavenger receptor class B member 1 (Mus musculus) (UniProt Q61009); assay: inhibitors of SR-BI mediated HDL lipid uptake, dose response, ldlA[mSR-BI] cells, fluorescence, cherry pick (AID 493194); settings: CHO ldlA[mSR-BI] DiI-HDL uptake fluorescence, 3 h; series mostly up to 35 µM; activity change, negative = inhibition: at the top concentration;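 further: CHO cells lacking LDL receptor and overexpressing mouse SR-BI; cellular uptake of fluorescently labeled HDL measured as cell fluorescence; 0% = median of neutral control wells and -100% = median of positive control wells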
Sequence (Q61009 whole entry, looked up): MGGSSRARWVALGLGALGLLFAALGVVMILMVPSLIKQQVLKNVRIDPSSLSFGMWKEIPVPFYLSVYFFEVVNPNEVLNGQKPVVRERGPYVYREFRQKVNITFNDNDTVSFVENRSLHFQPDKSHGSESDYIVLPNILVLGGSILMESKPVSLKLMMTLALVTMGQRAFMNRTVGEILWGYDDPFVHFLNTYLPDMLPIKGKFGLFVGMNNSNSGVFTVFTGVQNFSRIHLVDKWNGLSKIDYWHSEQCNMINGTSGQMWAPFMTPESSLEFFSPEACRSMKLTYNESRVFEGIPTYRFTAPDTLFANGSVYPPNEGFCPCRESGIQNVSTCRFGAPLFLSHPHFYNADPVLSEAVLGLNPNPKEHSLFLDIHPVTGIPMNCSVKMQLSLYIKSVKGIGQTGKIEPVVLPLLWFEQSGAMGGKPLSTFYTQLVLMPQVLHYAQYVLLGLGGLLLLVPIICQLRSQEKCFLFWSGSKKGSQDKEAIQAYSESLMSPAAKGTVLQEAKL

Activity change, negative = inhibition, inactive:
CCOC(=O)C1CCCN(C(=O)c2cc(COc3ccc(C)nc3)on2)C1 (stereo unspecified) 56.5%
Cc1ccc(CCNC(=O)C2CCN(C(=O)c3sccc3-n3cccc3)CC2)cc1 -1.91%
COc1ccc(C2/C=C\CN(S(=O)(=O)c3ccc4ccccc4c3)CC(=O)N2Cc2ccc(F)cc2)cc1 (stereo unspecified) 54.8%
Cn1c(-c2ccsc2)c(-c2cccs2)c2cc(-c3ccc4cc[nH]c4c3)ccc21 -34.9%
O=C(c1ccc(S(=O)(=O)NCc2ccco2)cc1)N1CCN(Cc2ccccc2)CC1 -36.1%
COc1ccc(CCNC(=O)c2ccc3c(c2)N(Cc2ccc(F)cc2)CCS3)c(OC)c1 3.53%
O=C(Nc1cccc(S(=O)(=O)N2CCOCC2)c1)C1CCN(S(=O)(=O)c2ccccc2)CC1 19.9%
CCOC(=O)CSc1c(-c2ccc(Cl)cc2)[nH]c2ccccc12 7.74%
Cc1cc(N2CCN(C(=O)c3ccco3)CC2)n2ncc(-c3ccccc3)c2n1 0.033%
CCn1c(C)c(C)c2cc(C(=O)Nc3cccc(Cl)c3)ccc21 -55.2%
O=C(OCc1ccccc1)N1CCC2CC1c1cc(-c3ccccc3)ccc12 (stereo unspecified) 36.1%
COc1ccc(-c2cc(C(F)(F)F)nc(SCCC(=O)N3CCN4CCCC4C3)n2)cc1 (stereo unspecified) 0.459%
Cc1ccc(-c2sc(-c3ccccc3)nc2CC(=O)Nc2ccccc2F)cc1 -23.8%
O=C(Nc1cccc(NC(=O)c2ccccc2Cl)c1)c1ccc(F)cc1 52.6%
Cc1ccc(OCc2cc(C(=O)N3CCCC(O)C3)no2)cn1 (stereo unspecified) 103%
CN(Cc1ccc(OC(F)F)cc1)C(=O)c1ccccc1Sc1ccccc1C#N 38.7%
CNC(=O)c1ccc(Nc2nnc(-c3ccc(O)cc3)c3ccccc23)cc1 -10.1%
COC(=O)c1cc2c(ccn2-c2ccc(F)cc2)n1Cc1ccc(C#N)cc1 -6.08%
CC(C)c1ccc(NC(=O)c2sccc2-n2cccc2)cc1 5.41%
Cc1ccc2nc(-c3ccccc3)cc(C(=O)N3CCN(c4ccccc4O)CC3)c2c1 -7.75%
Cc1ccc(C)c(NC(=O)c2ccc3c(c2)N(Cc2ccc(F)cc2)C(=O)CS3=O)c1 (stereo unspecified) 6.93%
